Inconclusive results are not listed. Active and inactive are the calls of the source. Unless noted, the call rests on the fitted dose curve; in most records, active means well fitted curve in the direction sought with a large enough effect; inconclusive means small, poorly fitted or top-dose-only effect, or another doubt; inactive means no such curve, though single readings can be large; an effect the other way counts as inactive or inconclusive.

Assay [1] is described as follows: Cell Viability - LYMP2-001 (AID 921). Further: series mostly up to about 92 µM; nearly all actives have a fitted effect of over 70% in size. An outline of the steps: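 CellTiter-Glo luminescence (intracellular ATP) after 24 hr compound exposure at 37 C, 2500 lymphoblastoid cells/well in complete medium. AC50 fitted with standard Hill equation; tetraoctylammonium bromide positive control.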
Assay [2] concerns the target Muscarinic acetylcholine receptor M1 (Rattus norvegicus) (UniProt P08482). Nature of the assay: qHTS Assay for Antagonists of Acetylcholine Muscarinic M1 Receptor: Measurement of IP-One Response (AID 944). Further: nearly all actives have a fitted effect of over 75% in size. Further: potency means the concentration at half of the fitted maximal effect. The method in brief:
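Steps: plate transfected CHO-M1 cells overnight; add test compound, 10 min; add carbachol (200 nM, EC80) in stimulation buffer with LiCl; incubate 30 min; add labelled IP1 tracer and anti-IP1 antibody in lysis buffer; read HTRF after 10 min.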
In general terms: Quantitative high-throughput screening tests each substance at several concentrations.

Assay [3] addresses Pyruvate kinase (Leishmania mexicana) (UniProt Q27686). Nature of the assay: qHTS Validation Assay for Inhibitors of Leishmania Mexicana Pyruvate Kinase (AID 945). The method in brief: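 The enzyme is a highly purified E451W mutant of LmPYK used at 0.2 nM. It converts 0.5 mM PEP and 0.1 mM ADP over 1 h at room temperature; product ATP is quantified by luciferase luminescence relative to DMSO controls.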

Assay [4] is described as follows: Cell Viability - LYMP1-002 - Assay at 16 hr (AID 948). An outline of the steps:
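LYMP1-002 human lymphoblastoid cells, 2500/well; 5 hr 37 C; cpd 16 hr 37 C; CellTiter-Glo 30 min RT; luminescence (ATP). Concentration-response, Hill-fit AC50. Pos ctrl tetraoctylammonium bromide.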

Assay [5] in a line: MultiTox-Fluor Cytotoxicity Assay - LYMP1-002 - Dead Cells (AID 960). Further: nearly all actives have a fitted effect of over 60% in size. Further: potency means the concentration at half of the fitted maximal effect. The method in brief: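 Acute cytotoxicity in a human lymphoblastoid line is scored as rising dead-cell protease signal after 16 hr exposure at 37 C, measured fluorometrically (485/520).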
The nature of assay [6]: MultiTox-Fluor Cytotoxicity Assay - LYMP1-003 - Dead Cells (AID 961).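 Further: cells exposed to compound for 16 h at 37 °C; nearly all actives have a fitted effect of over 70% in size.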 Further: potency means the concentration at half of the fitted maximal effect. The method in brief: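 LYMP1-003 lymphoblastoid, 2500 cells/well, 5 hr settle then 16 hr cpd at 37 C; MultiTox-Fluor reagent 60 min RT; Ex/Em 485/520 dead-cell signal; norm. DMSO = 0%, 15 uM tetraoctylammonium bromide = 100%; Hill AC50.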
Assay [7] can be described thus: MultiTox-Fluor Cytotoxicity Assay - LYMP1-003 - Live Cells (AID 962).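 Further: cells exposed to compound for 16 hours at 37 °C; cytotoxic hits lower the live-cell protease signal.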 An outline of the steps: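 Cells plated at 2500 per well and incubated 5 hr; compounds added and incubated 16 hr at 37 C; MultiTox-Fluor reagent added for 60 min at room temperature; fluorescence of liberated AFC measured at 405/510 nm.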
A short description of assay [8]: Confirmation and Secondary Assay for Modulators of Hemoglobin Beta Chain Splicing at IVS2 705 locus (AID 930).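 Further: HeLa cells stably expressing the EGFP-705 splicing reporter; GFP fluorescence per well restored by corrected splicing of the IVS2-705 intron in EGFP; series mostly up to about 46 µM.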 An outline of the steps: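 Splice-correction reporter: EGFP cDNA split by beta-globin intron 2 bearing the 705 mutation, stably in HeLa. Compound incubation 2 days, 37C; fluorescent objects 5-250 µm summed per well.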
Assay [9] can be described thus: MultiTox-Fluor Cytotoxicity Assay - LYMP1-001 - Dead Cells (AID 946).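 Further: cells exposed to compound for 16 h.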 The method in brief:
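Seed 2500 LYMP1-001 cells/well, incubate 5 hr at 37 C; add compound, 16 hr at 37 C; add MultiTox-Fluor reagent, 60 min RT; read dead-cell fluorescence Ex/Em=485/520. Normalize to DMSO and 15 uM tetraoctylammonium bromide.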

Assay [10] in a line: MultiTox-Fluor Cytotoxicity Assay - LYMP1-001 - Live Cells (AID 947).
The target of assay [11] is Pyruvate kinase PKM (Homo sapiens) (UniProt P14618). Nature of the assay: qHTS Assay for Activators of Human Muscle Pyruvate Kinase (AID 954; active means well fitted curve in the direction sought with a large enough effect, not every such curve was filed as active). An outline of the steps: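 Reaction: 0.1 nM purified PKM2 with 0.5 mM phosphoenolpyruvate and 0.1 mM ADP, room temperature, 1 h. Readout: luciferase-based ATP luminescence after stop reagent. Activators judged against a 0.3 nM enzyme column.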
Sequence of Pyruvate kinase PKM (Homo sapiens) (P14618 whole entry, looked up): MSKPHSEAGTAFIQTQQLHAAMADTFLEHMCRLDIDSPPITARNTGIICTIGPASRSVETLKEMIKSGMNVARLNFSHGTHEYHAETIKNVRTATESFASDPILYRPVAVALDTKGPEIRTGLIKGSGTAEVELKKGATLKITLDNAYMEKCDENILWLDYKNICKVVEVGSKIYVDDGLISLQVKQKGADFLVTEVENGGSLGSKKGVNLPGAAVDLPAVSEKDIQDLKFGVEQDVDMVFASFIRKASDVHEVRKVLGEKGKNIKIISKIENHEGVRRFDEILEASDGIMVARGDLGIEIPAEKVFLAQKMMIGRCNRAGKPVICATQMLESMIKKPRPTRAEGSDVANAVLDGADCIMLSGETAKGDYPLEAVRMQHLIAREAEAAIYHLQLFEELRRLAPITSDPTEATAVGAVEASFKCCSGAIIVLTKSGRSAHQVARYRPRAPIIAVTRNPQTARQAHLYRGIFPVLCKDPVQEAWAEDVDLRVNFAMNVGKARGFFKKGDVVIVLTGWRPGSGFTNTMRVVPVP

Assay [12] in a line: MultiTox-Fluor Cytotoxicity Assay - LYMP1-002 - Live Cells (AID 955).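 Further: cells exposed to compound for 16 hours.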 The method in brief:
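Cytotoxicity in the human lymphoblastoid line LYMP1-002 is measured as loss of live-cell protease activity after 16 h treatment in complete culture medium. AC50 is derived from Hill-equation fits of qHTS concentration-response data.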

Assay [13] is described as follows: Cell Viability - LYMP1-003 - Assay at 24 hr (AID 963). The method in brief: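 Acute toxicity in LYMP1-003 lymphoblastoid cells: 24 hr compound treatment at 37 C, ATP measured with CellTiter-Glo after 30 min at room temperature. AC50 derived by fitting the Hill equation to qHTS titrations.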
Assay [14] can be described thus: Cell Viability - LYMP2-005 (AID 967). Further: series mostly up to about 92 µM. The method in brief:
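Steps: seed 2500 LYMP2-005 cells/well, incubate 5 h at 37 C, add compound, incubate 24 h at 37 C, add CellTiter-Glo, wait 30 min at RT, read luminescence. Concentration-response data fitted to Hill equation for AC50.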

Assay [15] in a line: Cell Viability - LYMP2-009 (AID 968). Further: series mostly up to about 92 µM; nearly all actives have a fitted effect of over 55% in size.
Assay [16] can be described thus: Cell Viability - LYMP2-011 (AID 969). Further: nearly all actives have a fitted effect of over 60% in size. An outline of the steps: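 Acute toxicity is scored as a concentration-dependent drop in intracellular ATP of a human lymphoblastoid line after 24 hr treatment. Values are AC50s modeled with the Hill equation.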
The nature of assay [17]: Cell Viability - LYMP2-013 (AID 970). Further: series mostly up to about 92 µM; nearly all actives have a fitted effect of over 55% in size. The method in brief:
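Acute toxicity was measured in human lymphoblastoid cells (2500/well) exposed to compound titrations for 24 hr, with ATP luminescence (CellTiter-Glo) as read-out and AC50 fitted by Hill equation.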

The nature of assay [18]: Cell Viability - LYMP2-015 (AID 971). Further: nearly all actives have a fitted effect of over 55% in size. The method in brief: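 Acute toxicity was scored as a concentration-dependent drop in intracellular ATP in lymphoblastoid cells after 24 hr compound exposure in complete medium. Detection used CellTiter-Glo luciferase luminescence.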

Sequence of Muscarinic acetylcholine receptor M1 (Rattus norvegicus) (P08482 whole entry, looked up): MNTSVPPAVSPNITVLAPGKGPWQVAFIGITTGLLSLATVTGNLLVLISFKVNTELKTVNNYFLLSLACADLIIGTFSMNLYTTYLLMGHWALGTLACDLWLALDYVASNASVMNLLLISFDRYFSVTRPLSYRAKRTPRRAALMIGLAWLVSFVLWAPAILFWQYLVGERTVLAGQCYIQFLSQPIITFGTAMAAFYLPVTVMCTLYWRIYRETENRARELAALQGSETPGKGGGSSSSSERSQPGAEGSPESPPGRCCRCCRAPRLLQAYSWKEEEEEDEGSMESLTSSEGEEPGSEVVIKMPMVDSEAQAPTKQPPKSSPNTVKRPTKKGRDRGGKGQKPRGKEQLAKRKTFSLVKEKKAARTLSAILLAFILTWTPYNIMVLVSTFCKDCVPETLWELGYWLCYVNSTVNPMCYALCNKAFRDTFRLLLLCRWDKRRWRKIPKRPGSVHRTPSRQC
Sequence of Pyruvate kinase (Leishmania mexicana) (Q27686 2-499 E452W): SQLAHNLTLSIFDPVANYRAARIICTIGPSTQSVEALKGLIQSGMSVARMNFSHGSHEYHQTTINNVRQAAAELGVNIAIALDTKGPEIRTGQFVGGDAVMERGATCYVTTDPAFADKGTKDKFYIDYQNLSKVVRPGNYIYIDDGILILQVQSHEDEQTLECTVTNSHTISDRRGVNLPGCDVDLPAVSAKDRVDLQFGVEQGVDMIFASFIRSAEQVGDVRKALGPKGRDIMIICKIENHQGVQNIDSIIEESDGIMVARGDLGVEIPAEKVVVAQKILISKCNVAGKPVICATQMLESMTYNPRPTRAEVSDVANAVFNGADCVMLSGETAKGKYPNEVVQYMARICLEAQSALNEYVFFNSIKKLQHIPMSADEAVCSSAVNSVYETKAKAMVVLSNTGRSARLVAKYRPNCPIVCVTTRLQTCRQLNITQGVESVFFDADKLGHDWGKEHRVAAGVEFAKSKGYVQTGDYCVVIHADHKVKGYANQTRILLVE

Take `COC(=O)[C@H]1[C@H]2C[C@@H]3c4[nH]c5cc(OC)ccc5c4CCN3C[C@H]2C[C@@H](OC(=O)c2cc(OC)c(OC)c(OC)c2)[C@@H]1OC`: the result in [1], in [4] and in assay [7] was inactive. Besides, the results for the Potency in [2], in [5] and in [6] were 8.91 µM (active), 31.6 µM (active) and 50.1 µM (active), respectively. Also, in assay [3], the Potency entry was “inactive”.
Consider `O=C(O)CCCCCCCC(=O)O`, for which the compound was called inactive in [8]. Also, the Potency entry in assay [2] and in assay [3] was “inactive” throughout.
Regarding `CCCCNC(=O)NS(=O)(=O)c1ccc(C)cc1`, the outcome in [1], in [8], in assay [9], in [10], in assay [4] and in [11] was inactive. Moreover, the compound was called inactive in assay [12], in [7], in assay [13], in assay [16], in assay [17] and in [18]. For the same compound, the Potency result in assay [2], in assay [3], in assay [5], in assay [6], in [14] and in assay [15] was “inactive” in each case.
Turning to `CCCN(CCC)C(=O)C(CCC(=O)O)NC(=O)c1ccccc1` (centres undefined), the outcome in [8] was inactive.
Regarding `CN=C(NC#N)NCCSCc1nc[nH]c1C`, the compound was classed as inactive in [1], in [8], in [9], in [10], in assay [4] and in assay [11]. The compound was called inactive in assay [12], in [7], in assay [13], in assay [16], in assay [17] and in [18]. In addition, the Potency result in assay [2], in assay [3], in assay [5], in assay [6], in [14] and in assay [15] was “inactive” in each case.
Turning to `CCCCOCCOCCOCc1cc2c(cc1CCC)OCO2`, the compound was called inactive in assay [1], in assay [9], in assay [10], in [4], in assay [12] and in assay [7]. In addition, the result in assay [13], in assay [16], in [17] and in assay [18] was inactive. In addition, the Potency result in assay [5], in assay [6], in assay [14] and in assay [15] was “inactive” throughout.
Take `CN(C)CCCN1c2ccccc2Sc2ccc(C(F)(F)F)cc21`: in [8], the outcome was inactive. For the same compound, the Potency in assay [2] was 1 µM (active). Further, the Potency result in assay [3] is “inactive”.
Regarding `CC(C)NCC(O)c1cc(O)cc(O)c1` (centres undefined), the outcome in [8] was inactive.
Still for that read-out and setting: the entry for `CC(C)(C)NCC(O)c1cc(O)cc(O)c1` (centres undefined) is “inactive”.
Still for that read-out and setting: for `CCCNC(C)C(=O)Nc1ccccc1C` (centres undefined) the value was “inactive”.
Turning to `Cc1nc2ccccn2c(=O)c1CCN1CCC(C(=O)c2ccc(F)cc2)CC1`, the compound was classed as inactive in assay [8]. Besides, the Potency in assay [2] is 8.91 µM (active). Further, in assay [3], the Potency result is “inactive”.
`Cc1ccc(S(=O)(=O)NC(=O)NN2CCCCCC2)cc1`: the result in assay [8] was inactive. The Potency entry in assay [2] and in assay [3] was “inactive” in each case.
Turning to `NC(=Nc1ccccc1)Nc1ccccc1`, the result in assay [1], in assay [9], in assay [10], in [4], in [12] and in [7] was inactive. For the same compound, the compound was called inactive in assay [13], in assay [16], in assay [17] and in assay [18]. The Potency result in assay [5], in assay [6], in assay [14] and in [15] was “inactive” each time.
Regarding `Cc1ccc(/C(=C\CN2CCCC2)c2ccccn2)cc1`, the outcome in assay [8] was inactive.
As for `CC(=O)OC(C)C[N+](C)(C)C` (centres undefined), the call in assay [8] was inactive.
`NC(=O)N1c2ccccc2C=Cc2ccccc21`: the call in assay [1], in assay [8], in assay [9], in assay [10], in assay [4] and in assay [12] was inactive. In addition, the call in assay [7], in assay [13], in assay [16], in assay [17] and in [18] was inactive. Further, the Potency result in assay [3], in [5], in assay [6], in assay [14] and in assay [15] was “inactive” each time.
Turning to `COCCc1ccc(OCC(O)CNC(C)C)cc1` (centres undefined), in assay [8], the call was inactive.
As for `C=CCc1ccccc1OCC(O)CNC(C)C` (centres undefined), the result in assay [8] was inactive.
On the same count and under the same terms, the entry for `c1ccc2c(c1)CCCC2C1=NCCN1` (centres undefined) is “inactive”.
Turning to `O=c1[nH]c(=O)n([C@H]2C[C@H](O)[C@@H](CO)O2)cc1Br`, the call in assay [1], in [9], in assay [10], in assay [4], in assay [12] and in [7] was inactive. The outcome in assay [13], in assay [16], in assay [17] and in assay [18] was inactive. The Potency result in assay [3], in assay [5], in [6], in [14] and in assay [15] was “inactive” throughout.
Turning to `CC(N=C(NC#N)Nc1ccncc1)C(C)(C)C` (centres undefined), in assay [8], the call was inactive.
On the same count and under the same terms, the entry for `COC(=O)C1=C(C)NC(C)=C(C(=O)OCCN(C)Cc2ccccc2)C1c1cccc([N+](=O)[O-])c1` (centres undefined) is “inactive”.
On to `CN1CCN(C2=Nc3ccccc3Oc3ccc(Cl)cc32)CC1`, for which, in assay [8], the outcome was inactive. In addition, the Potency in assay [2] is 3.16 µM (active). In addition, the Potency result in [3] is “inactive”.
Consider `COc1ccc(CN(CCN(C)C)c2ccccn2)cc1`, for which the outcome in [1], in assay [8], in assay [9], in assay [10], in [4] and in [11] was inactive. Moreover, the outcome in [12], in assay [7], in [13], in assay [16], in assay [17] and in assay [18] was inactive. Further, the Potency result in assay [3], in assay [5], in assay [6], in assay [14] and in [15] was “inactive” in each case.
For `CCn1cc(C(=O)O)c(=O)c2cc3c(cc21)OCO3`, the outcome in [8] was inactive. Also, the Potency entry in assay [2] and in assay [3] was “inactive” throughout.
Take `CC(C)COCC(CN(Cc1ccccc1)c1ccccc1)N1CCCC1` (centres undefined): the result in [8] was inactive.
